From PubChem BioAssay (EPA / NIEHS)
Records with an inconclusive call do not appear. Active and inactive are the calls of the source. The calls were made as follows, unless noted: active = hit-call score of the fitted dose curve at least 0.9, where 1 is the maximum; inactive = score below 0.9.

Tests used:
[1] = target: Oxysterols receptor LXR-alpha (Homo sapiens) (UniProt Q13133); test: ATG_LXRa_TRANS: Attagene TRANS-FACTORIAL HepG2 Assay for human Liver X Receptor alpha (LXRa) (AID 2282980; active = hit-call score of the fitted dose curve at least 0.9, where 1 is the maximum); conditions: HepG2 Attagene TRANS reporter, LXRa transactivation
Oxysterols receptor LXR-alpha (Homo sapiens), sequence (Q13133 whole entry, looked up, the tested form may be a part): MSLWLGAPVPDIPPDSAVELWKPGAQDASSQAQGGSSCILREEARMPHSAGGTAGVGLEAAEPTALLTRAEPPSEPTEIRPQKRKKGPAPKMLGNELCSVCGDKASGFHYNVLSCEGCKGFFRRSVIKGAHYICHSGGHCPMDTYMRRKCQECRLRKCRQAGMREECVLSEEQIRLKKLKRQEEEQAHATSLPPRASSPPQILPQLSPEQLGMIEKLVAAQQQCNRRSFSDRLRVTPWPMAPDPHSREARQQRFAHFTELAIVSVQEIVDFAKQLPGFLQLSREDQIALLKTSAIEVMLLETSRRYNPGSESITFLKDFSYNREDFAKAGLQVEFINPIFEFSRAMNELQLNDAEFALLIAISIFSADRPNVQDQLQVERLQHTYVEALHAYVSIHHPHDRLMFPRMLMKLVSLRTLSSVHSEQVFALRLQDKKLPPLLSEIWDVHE
In short: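 Read-out: reporter transcript levels by RT-PCR plus capillary electrophoresis, fluorescence intensity. Transiently transfected HepG2, exogenous NR-GAL4 chimera, GAL4-UAS reporters; 24 h compound exposure. Activity = increase over DMSO negative control.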

[2] = target: Oxysterols receptor LXR-beta (Homo sapiens) (UniProt P55055); test: ATG_LXRb_TRANS: Attagene TRANS-FACTORIAL HepG2 Assay for human Liver X Receptor beta (LXRb) (AID 2282981; active = hit-call score of the fitted dose curve at least 0.9, where 1 is the maximum); conditions: HepG2 Attagene TRANS GAL4-LXRb reporter, mRNA
Oxysterols receptor LXR-beta (Homo sapiens), sequence (P55055 whole entry, looked up, the tested form may be a part): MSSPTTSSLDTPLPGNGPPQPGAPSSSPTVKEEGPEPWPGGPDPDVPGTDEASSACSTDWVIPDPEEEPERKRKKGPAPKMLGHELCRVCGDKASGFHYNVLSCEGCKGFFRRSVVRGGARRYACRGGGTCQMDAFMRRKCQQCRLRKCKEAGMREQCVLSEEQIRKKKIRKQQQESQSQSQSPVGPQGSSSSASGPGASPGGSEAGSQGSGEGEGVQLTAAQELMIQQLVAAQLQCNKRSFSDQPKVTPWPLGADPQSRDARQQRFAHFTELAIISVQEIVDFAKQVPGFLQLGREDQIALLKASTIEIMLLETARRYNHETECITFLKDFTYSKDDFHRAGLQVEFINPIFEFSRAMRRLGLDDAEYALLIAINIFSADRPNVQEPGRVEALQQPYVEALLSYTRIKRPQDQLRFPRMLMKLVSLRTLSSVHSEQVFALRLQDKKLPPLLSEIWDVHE
In short: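 After 24 h chemical treatment of transfected HepG2 cells carrying exogenous NR-Gal4 chimeras, reporter mRNA was quantified by fluorescent RT-PCR and capillary electrophoresis; activity taken as increase over DMSO controls.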

[3] = target: Nuclear receptor subfamily 4 group A member 2 (Homo sapiens) (UniProt P43354); test: ATG_NURR1_TRANS: Attagene TRANS-FACTORIAL HepG2 Assay for human Nuclear Receptor Related Protein 1 (NURR1) (AID 2282985; active = hit-call score of the fitted dose curve at least 0.9, where 1 is the maximum); conditions: HepG2 Attagene TRANS reporter, mRNA readout
Nuclear receptor subfamily 4 group A member 2 (Homo sapiens), sequence (P43354 whole entry, looked up, the tested form may be a part): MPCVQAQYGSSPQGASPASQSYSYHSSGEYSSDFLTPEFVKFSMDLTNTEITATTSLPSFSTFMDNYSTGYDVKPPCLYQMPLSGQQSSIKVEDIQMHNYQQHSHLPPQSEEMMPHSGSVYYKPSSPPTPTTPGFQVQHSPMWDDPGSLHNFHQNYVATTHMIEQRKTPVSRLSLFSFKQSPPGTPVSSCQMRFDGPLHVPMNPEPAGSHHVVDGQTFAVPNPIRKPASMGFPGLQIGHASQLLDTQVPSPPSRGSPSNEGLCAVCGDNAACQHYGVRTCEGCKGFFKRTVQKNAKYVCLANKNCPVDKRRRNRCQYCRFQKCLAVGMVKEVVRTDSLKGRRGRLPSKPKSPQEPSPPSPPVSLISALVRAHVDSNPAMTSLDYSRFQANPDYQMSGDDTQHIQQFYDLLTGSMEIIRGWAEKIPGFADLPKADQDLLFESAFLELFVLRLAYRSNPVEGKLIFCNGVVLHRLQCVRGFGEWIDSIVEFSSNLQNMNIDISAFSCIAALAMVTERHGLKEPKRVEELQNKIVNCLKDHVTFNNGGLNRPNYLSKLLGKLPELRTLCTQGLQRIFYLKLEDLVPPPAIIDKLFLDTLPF
In short: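 Reporter transcript induction, measured by RT-PCR with fluorescent labelling, HpaI digestion and capillary electrophoresis, after 24 hr dosing of human HepG2 cells transiently expressing an exogenous NR-Gal4 fusion with GAL4-UAS-driven reporters; DMSO as baseline.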

[4] = target: Nuclear respiratory factor 1 (Homo sapiens) (UniProt Q16656); test: ATG_NRF1_CIS: Attagene CIS-FACTORIAL HepG2 Assay for human Nuclear Respiratory Factor 1 (NRF1) Orphan Gene (AID 2282987); conditions: HepG2 NRF1 cis-element reporter, Attagene multiplex; actives raise or lower the signal
Nuclear respiratory factor 1 (Homo sapiens), sequence (Q16656 whole entry, looked up): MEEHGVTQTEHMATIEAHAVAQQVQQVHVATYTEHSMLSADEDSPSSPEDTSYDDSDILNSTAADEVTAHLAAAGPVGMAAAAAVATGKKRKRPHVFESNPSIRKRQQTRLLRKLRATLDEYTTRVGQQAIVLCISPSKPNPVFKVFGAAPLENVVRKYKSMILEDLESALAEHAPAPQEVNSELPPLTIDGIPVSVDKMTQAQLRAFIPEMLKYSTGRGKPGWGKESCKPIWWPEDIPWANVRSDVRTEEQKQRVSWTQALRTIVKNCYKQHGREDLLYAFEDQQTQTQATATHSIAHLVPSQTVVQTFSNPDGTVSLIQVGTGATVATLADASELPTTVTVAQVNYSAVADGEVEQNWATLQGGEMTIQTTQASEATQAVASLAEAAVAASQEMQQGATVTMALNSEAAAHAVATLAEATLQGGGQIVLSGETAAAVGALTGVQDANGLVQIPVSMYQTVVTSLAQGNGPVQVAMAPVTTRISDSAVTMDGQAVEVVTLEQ
In short: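 Multiplexed cis-reporter assay, HepG2 cells, 24 h treatment. Total RNA → oligo(dT) RT → PCR with reporter-specific primers → 6-FAM primer extension → HpaI cut → CE. Bidirectional fit vs DMSO.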

[5] = ATG_NFI_CIS: Attagene CIS-FACTORIAL HepG2 Assay for human Nuclear Factor I (NFI) (AID 2282989); conditions: HepG2 cis-regulatory reporter, NFI response element transcription; actives raise or lower the signal
In short: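 Read-out: reporter mRNA via RT-PCR plus capillary electrophoresis with fluorescence detection. Transiently transfected HepG2 (endogenous TF activity on cis promoters), 24 h compound exposure; gain or loss of signal fitted against DMSO.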

[6] = target: Myc proto-oncogene protein (Homo sapiens) (UniProt P01106); test: ATG_Myc_CIS: Attagene CIS-FACTORIAL HepG2 Assay for human Myelocytomatosis (Myc) Proto-Oncogene Transcription Factor (AID 2282990); conditions: HepG2, Attagene cis-reporter transcription factor activity; actives raise or lower the signal
Myc proto-oncogene protein (Homo sapiens), sequence (P01106 whole entry, looked up, the tested form may be a part): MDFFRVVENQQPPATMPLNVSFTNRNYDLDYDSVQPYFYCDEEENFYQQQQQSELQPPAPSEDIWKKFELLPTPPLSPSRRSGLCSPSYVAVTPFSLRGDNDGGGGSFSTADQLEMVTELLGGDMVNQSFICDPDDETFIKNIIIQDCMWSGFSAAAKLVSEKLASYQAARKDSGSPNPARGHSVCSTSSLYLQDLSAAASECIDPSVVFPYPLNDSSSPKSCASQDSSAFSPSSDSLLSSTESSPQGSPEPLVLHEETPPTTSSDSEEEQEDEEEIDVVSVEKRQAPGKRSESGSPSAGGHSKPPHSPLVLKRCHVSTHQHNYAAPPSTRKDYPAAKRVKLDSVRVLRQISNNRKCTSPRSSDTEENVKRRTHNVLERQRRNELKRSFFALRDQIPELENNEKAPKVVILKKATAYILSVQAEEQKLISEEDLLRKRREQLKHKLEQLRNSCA
In short: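 After 24 h chemical treatment of HepG2 cells carrying multiplexed cis-regulated reporter constructs, reporter transcripts quantified by RT-PCR and capillary electrophoresis of fluorescent fragments. Gain or loss fitted against DMSO baseline.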

[7] = ATG_NF_kB_CIS: Attagene CIS-FACTORIAL HepG2 Assay for human Nuclear Factor Kappa B (NF-kB) (AID 2282991); conditions: HepG2 Attagene cis-factorial NF-kB reporter mRNA; actives raise or lower the signal
In short: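 Transient MRTU transfection of human HepG2 liver cells → 24 h chemical exposure → total RNA, oligo(dT) RT → PCR, 6-FAM primer extension, HpaI digest 2 h 37 C → CE fragment analysis. Bidirectional fitting, DMSO negative control.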

[8] = ATG_NRF2_ARE_CIS: Attagene CIS-FACTORIAL HepG2 Assay for human Nuclear Factor Erythroid 2 Related Factor 2 (NFR2) response to Antioxidant Response Elements (ARE) (AID 2282992); conditions: HepG2 Attagene ARE/NRF2 reporter, transcription factor activity; actives raise or lower the signal
In short: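 Endogenous transcription factor activity in human liver HepG2 cells is tracked via a cis-element-driven reporter within a multiplexed set. mRNA induction is read by RT-PCR and capillary electrophoresis after 24 h, with DMSO as baseline.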

[9] = ATG_Oct_MLP_CIS: Attagene CIS-FACTORIAL HepG2 Assay for human Octamer-Binding Transcription Factor (Oct) (AID 2282993); conditions: HepG2 Attagene cis-factorial Oct reporter, mRNA; actives raise or lower the signal
In short: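 Read-out: reporter mRNA via RT-PCR plus capillary electrophoresis of 6-FAM-labelled fragments. Transiently transfected HepG2, 24 h exposure, endogenous TF activity on cis elements. Gain or loss of signal fitted relative to DMSO.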

[10] = target: Cellular tumor antigen p53 (Homo sapiens) (UniProt P04637); test: ATG_p53_CIS: Attagene CIS-FACTORIAL HepG2 Assay for human p53 Transcription Factor (AID 2282994); conditions: HepG2 p53 cis-element reporter, Attagene mRNA; actives raise or lower the signal
Cellular tumor antigen p53 (Homo sapiens), sequence (P04637 whole entry, looked up, the tested form may be a part): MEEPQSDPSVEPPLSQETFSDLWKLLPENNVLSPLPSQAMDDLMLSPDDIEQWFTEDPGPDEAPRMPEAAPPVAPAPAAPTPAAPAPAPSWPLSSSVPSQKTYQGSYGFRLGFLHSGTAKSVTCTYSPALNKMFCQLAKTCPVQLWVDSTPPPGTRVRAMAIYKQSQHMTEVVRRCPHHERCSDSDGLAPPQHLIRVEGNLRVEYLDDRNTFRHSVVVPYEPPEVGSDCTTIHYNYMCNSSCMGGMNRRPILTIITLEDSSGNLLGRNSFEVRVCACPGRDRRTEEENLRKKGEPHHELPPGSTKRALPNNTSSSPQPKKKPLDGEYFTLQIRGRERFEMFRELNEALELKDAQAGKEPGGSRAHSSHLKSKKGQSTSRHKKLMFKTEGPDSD
In short: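 Steps: transfect HepG2 with multiplexed cis reporter constructs; dose chemicals 24 h; extract RNA, reverse-transcribe, PCR-amplify reporter sequences; FAM-label, HpaI-digest, resolve fragments by CE. Activity fitted both directions relative to DMSO.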

[11] = BSK_3C_TissueFactor: BioMAP Diversity Plus: 3C Assay for Tissue Factor Biomarker Activity (AID 2282997); conditions: BioMAP 3C HUVEC, tissue factor biomarker readout; actives raise or lower the signal
In short: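 HUVEC, 3C system, 24 h post-dose; Tissue Factor by ELISA; bidirectional fit vs DMSO baseline.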

[12] = BSK_3C_uPAR: BioMAP Diversity Plus: 3C Assay for Urokinase-type plasminogen activator receptor (uPAR) Biomarker Activity (AID 2282998); conditions: BioMAP 3C HUVEC, uPAR biomarker ELISA; actives raise or lower the signal
In short: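 HUVEC primary cells; 24 h post-dose; uPAR by ELISA; gain or loss of signal fitted bidirectionally vs DMSO baseline.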

[13] = BSK_3C_VCAM1: BioMAP Diversity Plus: 3C Assay for Vascular cell adhesion molecule 1 (VCAM1) Biomarker Activity (AID 2282999); conditions: BioMAP 3C HUVEC, VCAM1 ELISA, cytokine-stimulated; actives raise or lower the signal
In short: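 Activity fitted in both directions relative to DMSO, with ELISA measurement of the surface marker on primary HUVEC (3C) at 24 h post-treatment; parallel SRB staining (0.1% SRB, TCA-fixed, 560 nm) flagged overt cytotoxicity.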

[14] = BSK_4H_Eotaxin3: BioMAP Diversity Plus: 4H Assay for Eotaxin 3 Biomarker Activity (AID 2283000); conditions: primary human endothelial cells (HUVEC); actives raise or lower the signal
In short: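 Readout is Eotaxin-3 (CCL26) level by ELISA in primary human umbilical vein endothelial cells harvested 24 h after chemical exposure; activity fitted in both directions against DMSO control.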

[15] = target: human Peroxisome Proliferator-activated Receptor alpha (PPARa), PPARA (gene 5465) (UniProt Q07869); test: ATG_PPARa_TRANS: Attagene TRANS-FACTORIAL HepG2 Assay for human Peroxisome Proliferator-activated Receptor alpha (PPARa) (AID 2283001; active = hit-call score of the fitted dose curve at least 0.9, where 1 is the maximum)
human Peroxisome Proliferator-activated Receptor alpha (PPARa), PPARA (gene 5465), sequence (Q07869 whole entry, looked up, the tested form may be a part): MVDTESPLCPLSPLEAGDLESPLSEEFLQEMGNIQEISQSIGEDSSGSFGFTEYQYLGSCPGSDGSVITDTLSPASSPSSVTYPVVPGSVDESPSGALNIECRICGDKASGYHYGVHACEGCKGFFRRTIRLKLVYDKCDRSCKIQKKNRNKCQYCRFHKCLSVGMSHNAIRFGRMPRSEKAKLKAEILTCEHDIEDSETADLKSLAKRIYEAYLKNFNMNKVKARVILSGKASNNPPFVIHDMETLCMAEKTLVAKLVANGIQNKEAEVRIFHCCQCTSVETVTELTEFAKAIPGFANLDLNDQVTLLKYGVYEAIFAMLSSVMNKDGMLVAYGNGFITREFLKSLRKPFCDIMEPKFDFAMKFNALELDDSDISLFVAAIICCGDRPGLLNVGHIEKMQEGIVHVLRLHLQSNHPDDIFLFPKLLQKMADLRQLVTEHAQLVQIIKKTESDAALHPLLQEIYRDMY
In short: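 Reporter transcripts quantified by RT-PCR plus capillary electrophoresis after 24 h treatment, fitted upward relative to DMSO. Cells: human HepG2 transiently carrying multiple GAL4-UAS reporter units driven by NR-Gal4 chimeras.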

[16] = ATG_M_32_TRANS: Attagene TRANS-FACTORIAL HepG2 Assay for M32 Transcription Factor (Internal Marker) (AID 2282984; active = hit-call score of the fitted dose curve at least 0.9, where 1 is the maximum); conditions: HepG2 Attagene TRANS M32 internal marker reporter
In short: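 Internal background reporter in transfected HepG2: after 24 h chemical exposure, RNA reverse-transcribed, reporter cDNA amplified, fluorescently labelled and HpaI-cut, then sized by capillary electrophoresis. Gain of signal fitted against DMSO control.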

[17] = target: Transcriptional activator Myb (Homo sapiens) (UniProt P10242); test: ATG_Myb_CIS: Attagene CIS-FACTORIAL HepG2 Assay for human Myeloblastosis (Myb) Proto-Oncogene Transcription Factor (AID 2282986); conditions: HepG2 Attagene CIS-FACTORIAL Myb reporter transcription; actives raise or lower the signal
Transcriptional activator Myb (Homo sapiens), sequence (P10242 whole entry, looked up): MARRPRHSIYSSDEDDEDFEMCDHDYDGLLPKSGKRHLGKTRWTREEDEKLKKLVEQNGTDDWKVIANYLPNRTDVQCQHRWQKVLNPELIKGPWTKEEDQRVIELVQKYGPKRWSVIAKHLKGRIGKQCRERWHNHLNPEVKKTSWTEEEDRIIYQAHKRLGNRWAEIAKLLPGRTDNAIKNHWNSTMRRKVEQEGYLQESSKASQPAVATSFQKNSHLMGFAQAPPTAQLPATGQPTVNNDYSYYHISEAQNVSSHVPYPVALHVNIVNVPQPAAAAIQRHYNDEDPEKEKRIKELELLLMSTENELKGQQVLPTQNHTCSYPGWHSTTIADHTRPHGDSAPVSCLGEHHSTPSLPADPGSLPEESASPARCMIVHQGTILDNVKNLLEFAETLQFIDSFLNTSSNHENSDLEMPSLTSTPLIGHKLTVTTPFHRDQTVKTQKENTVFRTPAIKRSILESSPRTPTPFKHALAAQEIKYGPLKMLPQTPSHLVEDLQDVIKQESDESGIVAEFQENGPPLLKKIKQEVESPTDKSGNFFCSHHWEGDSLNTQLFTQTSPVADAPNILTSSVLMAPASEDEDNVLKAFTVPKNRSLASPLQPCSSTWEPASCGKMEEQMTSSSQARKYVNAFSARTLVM
In short: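 Reporter transcript levels, quantified by fluorescent RT-PCR and capillary electrophoresis, serve as the read-out. Transfected HepG2 cells carrying cis-promoter reporter units are dosed for 24 hours, and curves are fitted bidirectionally against DMSO controls.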

[18] = ATG_M_06_TRANS: Attagene TRANS-FACTORIAL HepG2 Assay for M06 Transcription Factor (Internal Marker) (AID 2282983; active = hit-call score of the fitted dose curve at least 0.9, where 1 is the maximum); conditions: HepG2 Attagene TRANS M06 internal marker reporter
In short: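 Read-out: fluorescent reporter cDNA fragments resolved by capillary electrophoresis after RT-PCR and HpaI cut. Source cells were HepG2 carrying transfected multi-reporter GAL4 constructs, dosed 24 h. Increase over DMSO control analysed.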

[19] = target: human Peroxisome Proliferator-activated Receptor delta (PPARd), PPARD (gene 5467) (UniProt Q03181); test: ATG_PPARd_TRANS: Attagene TRANS-FACTORIAL HepG2 Assay for human Peroxisome Proliferator-activated Receptor delta (PPARd) (AID 2283002; active = hit-call score of the fitted dose curve at least 0.9, where 1 is the maximum)
human Peroxisome Proliferator-activated Receptor delta (PPARd), PPARD (gene 5467), sequence (Q03181 whole entry, looked up, the tested form may be a part): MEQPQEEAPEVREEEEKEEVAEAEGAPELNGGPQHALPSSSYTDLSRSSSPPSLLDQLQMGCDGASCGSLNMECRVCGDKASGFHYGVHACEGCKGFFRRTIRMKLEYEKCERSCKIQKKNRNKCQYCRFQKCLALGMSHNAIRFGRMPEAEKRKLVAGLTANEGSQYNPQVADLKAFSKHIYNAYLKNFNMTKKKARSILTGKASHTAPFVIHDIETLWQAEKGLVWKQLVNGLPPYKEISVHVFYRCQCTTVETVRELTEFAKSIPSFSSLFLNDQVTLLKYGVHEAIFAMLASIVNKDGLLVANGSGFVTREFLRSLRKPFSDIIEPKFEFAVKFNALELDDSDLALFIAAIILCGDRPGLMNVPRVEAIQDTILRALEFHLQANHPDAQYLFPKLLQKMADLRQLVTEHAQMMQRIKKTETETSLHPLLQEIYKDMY
In short: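 Read-out is induced reporter mRNA, quantified by RT-PCR with fluorescent labelling and capillary electrophoresis after 24 h dosing. Cells are HepG2 transiently carrying multiple GAL4-UAS reporter units driven by exogenous NR-GAL4 chimeras; DMSO serves as baseline.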

Measured: AC50

C1N2CN3CN1CN(C2)C3
not listed: [16] | [17] | [18] | [19]
inactive: all other assays above

C=CC(=C)CCC=C(C)C
not listed: [1] | [6] | [14] | [15] | [18] | [19]
inactive: all other assays above

CC(C)CCO
not listed: [1] | [3] | [19]
inactive: all other assays above

COCCOCCOCCOC
not listed: [2] | [6] | [14] | [17] | [19]
inactive: all other assays above

CCCCCCCCCCCCc1ccccc1
not listed: [2] | [3] | [14] | [15] | [17]
inactive: all other assays above

O=C(OC[C@H]1O[C@@H](OC(=O)c2cc(O)c(O)c(OC(=O)c3cc(O)c(O)c(O)c3)c2)[C@H](OC(=O)c2cc(O)c(O)c(OC(=O)c3cc(O)c(O)c(O)c3)c2)[C@@H](OC(=O)c2cc(O)c(O)c(OC(=O)c3cc(O)c(O)c(O)c3)c2)[C@@H]1OC(=O)c1cc(O)c(O)c(OC(=O)c2cc(O)c(O)c(O)c2)c1)c1cc(O)c(O)c(OC(=O)c2cc(O)c(O)c(O)c2)c1
active: [11] 7.77 µM | [13] 11.2 µM | [14] 8.95 µM
not listed: [3] | [16] | [17] | [18] | [19]
inactive: all other assays above

O=C1OC(=O)C2C3C=CC(C3)C12 (configuration not stated)
not listed: [2] | [3] | [6] | [7] | [17] | [18]
inactive: all other assays above

CC(C)CCCCCCCOC(=O)CCCCC(=O)OCCCCCCCC(C)C
not listed: [2] | [3] | [6] | [15] | [18] | [19]
inactive: all other assays above
